# Measurements taken from PubChem BioAssay.
# Activity calls are given as the source filed them. Unless noted, how the calls were made is not given here.
# Tests used:
# [1] = test system: Wnt5a (protein binding on small-molecule microarray); assay: small molecules binding Wnt5a protein – biophysical, small-molecule microarray, 635/667 nm fluorescence, primary screen (AID 1142); settings: 635 nm fluorescence, higher = more signal;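 further: fluorescence read at 667 nm with signal to noise per printed feature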
# [2] = ATP-based viability of Huh7 replicon cells – cell-based, CellTiter-Glo luminescence, basal, 48 h, cytotoxicity control for HCV replication inhibitor project, primary screen (AID 1143); settings: higher = more signal, called active from +8 up or from −8 down;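 further: Huh7 hepatoma cells carrying a hepatitis C replication reporter with no stimulus; test concentration not given here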
# [3] = Pseudomonas biofilm growth suppression – PAO1 strain, BacTiter-Glo luminescence, LB-PBS, primary screen (AID 1144); settings: P. aeruginosa PAO1 biofilm, 12 h, higher = more signal
# [4] = basal CRE-LacZ reporter activity in PC12 – cell-based, unstimulated, primary screen (AID 1145); settings: no forskolin, luminescence, 4.5 h, higher = more signal, called active from +8 up or from −8 down
# [5] = forskolin-driven CRE-LacZ activity in PC12 – cell-based, CRE-LacZ reporter, forskolin-stimulated, primary screen (AID 1146); settings: luminescence, 4.5 h, higher = more signal, called active from +8 up or from −8 down;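 further: PC12 cells with 6xCRE LacZ reporter stimulated by forskolin 10 µM; beta-galactosidase reporter signal reflecting CREB driven transcription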
# [6] = biological target: Streptavidin (Streptomyces avidinii) (UniProt P22629); assay: compounds binding control protein streptavidin – biophysical, small-molecule microarray, 635/667 nm fluorescence, artefact control for SMM compound annotation, primary screen (AID 1147); settings: higher = more signal;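 further: signal reflects streptavidin binding to arrayed compounds as a control protein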
# Chain of Streptavidin (Streptomyces avidinii) (P22629 whole entry, looked up): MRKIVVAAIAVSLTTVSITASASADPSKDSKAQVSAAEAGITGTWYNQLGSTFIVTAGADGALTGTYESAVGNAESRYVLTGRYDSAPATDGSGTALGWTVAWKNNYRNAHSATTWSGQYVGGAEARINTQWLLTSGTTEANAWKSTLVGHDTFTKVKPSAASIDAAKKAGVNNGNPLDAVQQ
# [7] = probe aInhba binding on compound microarray – biochemical, small-molecule microarray, 635/667 nm fluorescence, primary screen (AID 1148); settings: higher = more signal;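 further: score merges 667nm spot fluorescence with signal-to-noise for antibody binding to printed compounds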
# [8] = biological target: Torsin-1A (Homo sapiens) (UniProt O14656); assay: TOR1A wild-type binding on microarray – cell lysate, small-molecule microarray, lysate, 635/667 nm, primary screen (AID 1149); settings: COS7 hTOR1A-WT lysate, 635 nm fluorescence, higher = more signal
# Chain of Torsin-1A (Homo sapiens) (O14656 whole entry, looked up): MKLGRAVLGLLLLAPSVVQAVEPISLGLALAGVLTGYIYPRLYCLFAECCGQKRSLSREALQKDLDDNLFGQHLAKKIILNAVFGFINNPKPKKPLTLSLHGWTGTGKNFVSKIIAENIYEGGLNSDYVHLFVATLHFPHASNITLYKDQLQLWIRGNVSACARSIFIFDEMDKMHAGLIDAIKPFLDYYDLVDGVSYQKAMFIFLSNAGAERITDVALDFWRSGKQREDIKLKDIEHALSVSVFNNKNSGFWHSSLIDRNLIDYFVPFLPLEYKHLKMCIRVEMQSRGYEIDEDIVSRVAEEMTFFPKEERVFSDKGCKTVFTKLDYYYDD
# [9] = biological target: Torsin-1A (Homo sapiens) (UniProt O14656); assay: torsin A mutant lysate binding on microarrays – cell lysate, small-molecule microarray, COS7 lysate, 635/667 nm fluorescence, primary screen (AID 1150); settings: COS7 hTOR1A mutant lysate, 635 nm fluorescence, higher = more signal;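 further: score pools 667 nm emission and signal to noise measuring lysate protein binding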
# [10] = test system: Sonic hedgehog protein (Shh); assay: Sonic hedgehog microarray binding compounds – biochemical, small-molecule microarray, 635/667 nm fluorescence, primary screen (AID 1151); settings: 635 nm fluorescence, higher = more signal;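 further: Shh protein binding to compounds spotted on small-molecule microarray slides; score combines spot fluorescence intensity with signal-to-noise across triplicate slides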
# [11] = optical density shifts of acrAB sulA E. coli – strain DRC41, OD650, 48 h, E. coli filamentation inducer project, primary screen (AID 1152); settings: higher = more signal, called active from +8 up or from −8 down;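 further: E. coli MC1000 strain DRC41 lacking acrAB efflux pump and sulA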
# [12] = probe aLefty1 binding on compound microarray – biochemical, small-molecule microarray, 635/667 nm fluorescence, primary screen (AID 1153); settings: higher = more signal;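 further: score merges spot fluorescence with signal-to-noise ratio from the scanned slide images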
# [13] = plasmodial surface anion channel blockers, osmotic lysis – cell-based, P. falciparum Indochina, OD700, 1 h, primary screen (AID 1154); settings: P. falciparum Indochina infected RBC osmotic lysis, higher = more signal, called active from +8 up or from −8 down
# [14] = plasmodial surface anion channel blockers, osmotic lysis – cell-based, P. falciparum Indochina, OD700, 2 h, primary screen (AID 1155);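 further: lysis reports solute entry through the parasite surface anion channel PSAC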; settings: P. falciparum Indochina infected erythrocytes, higher = more signal, called active from +8 up or from −8 down
# [15] = changes in parasitized red cell lysis, either direction – P. falciparum Indochina, OD700, 3 h, PSAC antagonist project, primary screen (AID 1156); settings: P. falciparum-infected erythrocytes, osmotic lysis, higher = more signal, called active from +8 up or from −8 down
# [16] = plasmodial surface anion channel blockers, osmotic lysis – cell-based, P. falciparum Indochina, OD700, 18 h, primary screen (AID 1157); settings: P. falciparum Indochina infected erythrocytes, osmotic lysis OD700, 18 h; higher = more signal, called active from +8 up or from −8 down
# [17] = S6 kinase pathway phospho-S6 level changes – cell-based, A549, cytoblot, luminescence, serum-stimulated, primary screen (AID 1158); settings: 5 h, higher = more signal;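 further: serum-stimulated A549 lung adenocarcinoma cells; signal is phosphorylated S6 detected by cytoblot immunostaining with HRP secondary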
# [18] = biological target: NADPH oxidase 2 (Homo sapiens) (UniProt P04839); assay: compounds shifting NOX2 Amplex Red fluorescence – cell-based, HEK293-NOX2, PMA-stimulated, NOX inhibitor project, primary screen (AID 1159); settings: 45 min, higher = more signal, called active from +8 up or from −8 down; further: test concentration not given here
# Chain of NADPH oxidase 2 (Homo sapiens) (P04839 whole entry, looked up): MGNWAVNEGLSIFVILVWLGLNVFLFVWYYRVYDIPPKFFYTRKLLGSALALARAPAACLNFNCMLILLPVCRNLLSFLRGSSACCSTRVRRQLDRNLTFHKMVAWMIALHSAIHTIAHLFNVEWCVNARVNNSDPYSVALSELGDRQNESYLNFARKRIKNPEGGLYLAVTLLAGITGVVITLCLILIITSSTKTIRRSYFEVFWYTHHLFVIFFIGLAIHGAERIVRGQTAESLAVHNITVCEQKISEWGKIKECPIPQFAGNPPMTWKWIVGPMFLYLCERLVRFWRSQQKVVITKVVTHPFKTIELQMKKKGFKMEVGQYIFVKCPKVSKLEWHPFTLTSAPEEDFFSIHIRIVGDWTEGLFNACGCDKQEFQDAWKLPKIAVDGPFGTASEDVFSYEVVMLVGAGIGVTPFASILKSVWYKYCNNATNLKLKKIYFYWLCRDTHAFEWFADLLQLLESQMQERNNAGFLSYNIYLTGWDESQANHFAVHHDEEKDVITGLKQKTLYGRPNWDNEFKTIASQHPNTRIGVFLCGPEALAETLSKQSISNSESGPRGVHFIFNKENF
# [19] = biological target: NADPH oxidase 4 (Homo sapiens) (UniProt Q9NPH5); assay: compounds shifting NOX4 Amplex Red fluorescence – cell-based, HEK293-NOX4, tetracycline-induced, NOX inhibitor project, primary screen (AID 1160); settings: HEK293-NOX4, Amplex Red H2O2 fluorescence, 45 min; higher = more signal, called active from +8 up or from −8 down
# Chain of NADPH oxidase 4 (Homo sapiens) (Q9NPH5 whole entry, looked up): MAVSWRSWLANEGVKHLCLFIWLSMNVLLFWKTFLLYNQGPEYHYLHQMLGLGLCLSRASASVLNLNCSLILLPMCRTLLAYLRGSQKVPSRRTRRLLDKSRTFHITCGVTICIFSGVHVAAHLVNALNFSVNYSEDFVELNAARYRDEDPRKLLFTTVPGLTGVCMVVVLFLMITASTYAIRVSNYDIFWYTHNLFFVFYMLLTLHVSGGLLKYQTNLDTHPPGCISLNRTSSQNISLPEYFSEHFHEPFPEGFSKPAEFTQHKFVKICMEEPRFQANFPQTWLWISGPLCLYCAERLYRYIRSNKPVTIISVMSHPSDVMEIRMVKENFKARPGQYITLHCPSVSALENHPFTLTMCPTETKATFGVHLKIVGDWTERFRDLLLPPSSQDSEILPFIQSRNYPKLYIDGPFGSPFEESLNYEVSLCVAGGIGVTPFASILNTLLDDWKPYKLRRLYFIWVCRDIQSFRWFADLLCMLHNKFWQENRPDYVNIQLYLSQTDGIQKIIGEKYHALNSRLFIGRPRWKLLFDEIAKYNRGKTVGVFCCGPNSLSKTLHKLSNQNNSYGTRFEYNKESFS
# [20] = biological target: NADPH oxidase 5 (Homo sapiens) (UniProt Q96PH1); assay: compounds shifting NOX5 Amplex Red fluorescence – cell-based, HEK293-NOX5, NOX inhibitor project, primary screen (AID 1161); settings: HEK293-NOX5, ionomycin, 45 min, higher = more signal
# Chain of NADPH oxidase 5 (Homo sapiens) (Q96PH1 whole entry, looked up): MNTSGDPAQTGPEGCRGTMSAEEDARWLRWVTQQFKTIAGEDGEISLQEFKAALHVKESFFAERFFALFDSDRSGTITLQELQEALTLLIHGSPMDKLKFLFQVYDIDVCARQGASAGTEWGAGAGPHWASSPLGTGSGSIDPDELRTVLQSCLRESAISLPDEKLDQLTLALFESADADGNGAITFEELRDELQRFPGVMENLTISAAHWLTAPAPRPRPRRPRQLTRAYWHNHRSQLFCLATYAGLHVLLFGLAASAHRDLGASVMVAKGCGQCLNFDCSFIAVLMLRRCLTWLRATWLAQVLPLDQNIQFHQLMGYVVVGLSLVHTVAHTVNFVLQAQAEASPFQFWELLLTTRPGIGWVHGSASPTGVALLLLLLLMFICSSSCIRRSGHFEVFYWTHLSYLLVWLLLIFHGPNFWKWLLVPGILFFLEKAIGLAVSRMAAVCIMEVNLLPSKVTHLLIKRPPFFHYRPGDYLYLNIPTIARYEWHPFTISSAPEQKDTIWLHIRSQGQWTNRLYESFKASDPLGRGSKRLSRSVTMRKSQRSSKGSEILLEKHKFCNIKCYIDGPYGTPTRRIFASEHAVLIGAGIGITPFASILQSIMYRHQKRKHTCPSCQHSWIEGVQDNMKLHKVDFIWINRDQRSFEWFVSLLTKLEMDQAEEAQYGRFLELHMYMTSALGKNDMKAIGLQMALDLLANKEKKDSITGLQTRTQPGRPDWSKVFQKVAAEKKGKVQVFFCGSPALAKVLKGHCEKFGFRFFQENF
Compound,composite z-score [1],z-score [2],z-score [3],z-score [4],z-score [5],composite z-score [6],composite z-score [7],composite z-score [8],composite z-score [9],composite z-score [10],z-score [11],composite z-score [12],z-score [13],z-score [14],z-score [15],z-score [16],z-score [17],z-score [18],z-score [19],z-score [20]
COCCOC(=O)N1C(=O)[C@@]2(c3cc(C#CC4=CCCCC4)ccc31)[C@H](C(=O)N1CCc3cc(OC)c(OC)cc3C1)[C@H]1C(=O)O[C@H](c3ccccc3)[C@H](c3ccccc3)N1[C@@H]2c1ccc(O)cc1,0.718,-0.447 (inactive),0.108 (inactive),-0.321 (inactive),-0.539 (inactive),1.85,0.467,0.544,1.23,1.67,0.448 (inactive),0.679,0.996 (inactive),0.755 (inactive),0.067 (inactive),0.827 (inactive),0.228,1.58 (inactive),-0.0332 (inactive),1.18
COc1ccc([Si](C)(C)[C@@H]2[C@@H](CC(=O)N(CCO)Cc3ccccc3)O[C@]3(C(=O)N(Cc4ccc(N5CCC5=O)cc4)c4ccccc43)[C@H]2C)cc1,-0.0009,-5.9 (inactive),-0.259 (inactive),5.16 (inactive),0.0245 (inactive),-0.301,-0.318,-0.0822,0.134,0.7,1.12 (inactive),-0.399,6.38 (inactive),0.924 (inactive),-0.709 (inactive),-1.27 (inactive),0.838,1.53 (inactive),1.41 (inactive),3.52
COC(=O)[C@]1(CO)N=C(c2ccc(OCCCO)cc2)O[C@@H]1c1ccccc1CN=[N+]=[N-],-0.0408,-0.394 (inactive),1.34 (inactive),0.643 (inactive),0.224 (inactive),-0.447,-0.154,-0.208,0.518,0.583,0.699 (inactive),-0.0626,7.47 (inactive),0.731 (inactive),1.34 (inactive),0.497 (inactive),-0.405,-0.259 (inactive),-0.0289 (inactive),0.234
COC(=O)C1=CC(CCCO)=CC(C2CC2)N(Cc2cccc(OC(F)(F)F)c2)C=C1C(=O)OC (stereo not given),0.172,-1.15 (inactive),-0.393 (inactive),-0.0243 (inactive),0.969 (inactive),0.307,0.0711,-0.38,0.497,-0.153,-1.16 (inactive),0.193,3.22 (inactive),0.455 (inactive),-0.623 (inactive),0.526 (inactive),0.204,-0.179 (inactive),-0.34 (inactive),0.973
CCCCCCc1nc(-c2ccc(OC)nc2)cc2c1[Si](C(C)C)(C(C)C)OC2,-0.446,-3.35 (inactive),-0.757 (inactive),-0.36 (inactive),-0.565 (inactive),0.151,-0.0963,-0.734,0.706,-0.0247,-0.45 (inactive),-0.103,2.62 (inactive),0.0409 (inactive),-0.484 (inactive),-0.179 (inactive),0.366,-4.66 (inactive),-2.14 (inactive),-4.22
COc1cccc(OC)c1C(=O)O[C@H]1[C@@H]2OC(=O)[C@H](Cc3cccc(Br)c3)C/C=C/C[C@@H](Cc3cccc(Br)c3)C(=O)O[C@H]2[C@@H](OC)O[C@@H]1CO,0.125,-1.74 (inactive),-0.0318 (inactive),-0.467 (inactive),-0.201 (inactive),-0.114,-0.128,-0.0031,0.529,1.23,-0.899 (inactive),-0.0559,3.18 (inactive),-0.0392 (inactive),-1.53 (inactive),0.581 (inactive),0.0487,-0.443 (inactive),-0.0533 (inactive),0.955
CCC[C@@H]1[C@@H](Sc2ccccc2)[C@@H](C(=O)O)[C@H](c2ccc(C)cc2)N1S(=O)(=O)c1ccc(C)cc1,0.664,-1.72 (inactive),-1.96 (inactive),-0.471 (inactive),-0.722 (inactive),1.67,0.0921,0.26,0.165,0.641,0.086 (inactive),0.0531,1.44 (inactive),0.495 (inactive),-0.892 (inactive),1 (inactive),-0.0334,1.82 (inactive),0.872 (inactive),1.27
COc1cc(OC)c(C(O)C2C=CC3C(=O)N(c4ccccc4)C(=O)C3N2Nc2ccccc2F)cc1Br (stereo not given),0.193,-0.259 (inactive),-1.14 (inactive),0.636 (inactive),0.758 (inactive),1.24,0.206,2.01,0.879,-0.2,-1.76 (inactive),0.692,7.23 (inactive),2.36 (inactive),0.449 (inactive),1.54 (inactive),-0.822,-1.32 (inactive),-4.43 (inactive),-2.21
